# Measurements reported in PubChem BioAssay AID2221 (Broad Institute, 2009).
# Out of some 290,000 compounds screened, about 2,200 (0.76%) were called active. The sample holds actives, similar compounds and a random draw of the others, so the mix is not that of the screen. Unmarked numbers belong to inactive results. Cut-off read from the data, not from the text of the source: active = inhibition above about 30%; inconclusive = no clear call, values can overlap the other calls; inactive = below that.
# Biological target: Protein RecA (Mycobacterium tuberculosis (strain ATCC 25618 / H37Rv)) (UniProt P9WHJ3)
# Sequence (P9WHJ3 whole entry, looked up): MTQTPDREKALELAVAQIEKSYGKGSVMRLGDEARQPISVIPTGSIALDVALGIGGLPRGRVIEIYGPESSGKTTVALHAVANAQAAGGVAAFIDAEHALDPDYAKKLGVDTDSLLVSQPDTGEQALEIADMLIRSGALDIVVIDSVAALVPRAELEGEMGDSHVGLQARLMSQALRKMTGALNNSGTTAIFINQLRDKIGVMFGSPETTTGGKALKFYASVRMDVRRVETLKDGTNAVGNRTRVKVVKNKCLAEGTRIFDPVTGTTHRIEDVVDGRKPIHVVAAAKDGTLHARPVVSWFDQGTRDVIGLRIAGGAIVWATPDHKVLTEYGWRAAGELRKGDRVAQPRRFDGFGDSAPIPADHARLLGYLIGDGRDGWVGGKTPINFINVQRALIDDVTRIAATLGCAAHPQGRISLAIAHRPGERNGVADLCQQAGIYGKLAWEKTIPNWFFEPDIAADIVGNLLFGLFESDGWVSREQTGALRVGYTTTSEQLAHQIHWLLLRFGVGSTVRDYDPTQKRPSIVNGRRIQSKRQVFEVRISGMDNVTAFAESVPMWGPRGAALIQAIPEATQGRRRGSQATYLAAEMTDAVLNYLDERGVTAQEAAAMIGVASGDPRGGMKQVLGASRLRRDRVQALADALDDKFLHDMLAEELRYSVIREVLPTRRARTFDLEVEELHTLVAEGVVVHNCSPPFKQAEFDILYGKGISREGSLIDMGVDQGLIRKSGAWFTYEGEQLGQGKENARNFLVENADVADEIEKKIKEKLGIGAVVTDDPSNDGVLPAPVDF
# Test: Mtb RecA intein splicing inhibitors, primary screen, biochemical, fluorescence, HTS (AID 2221);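 note: 0% = vehicle wells and 100% = reference inhibitor control wells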
# Conditions: cell-free RecA intein splicing, stronger effect = higher value, concentration not given here
row,Compound,inhibition
1,Cc1ccc(S(=O)(=O)CC(=O)Nc2nnc(C)s2)cc1,-0.704%
2,O=C(N/N=C/c1ccc2c(c1)OCO2)C(=O)N1CCCC1,-2.18%
3,Cn1c(=O)c2c(-c3cccc(Br)c3)c(C#N)c(N)nc2n(C)c1=O,-11.9%
4,CN(C)S(=O)(=O)c1ccc2oc(SCC(=O)Nc3ccccc3F)nc2c1,-2.69%
5,C[n+]1ccc(C(=O)NCc2ccccc2)cc1,1.21%
6,Cc1nc(-c2ccccc2)sc1C1(C)CC(c2cccnc2)=NO1 (stereo unspecified),1.29%
7,COCCc1nn2c(=O)cc(COC(=O)c3cc(OC)c(OC)c(OC)c3)nc2s1,0.818%
8,CNC(=O)COC(=O)c1cc(-c2ccc(OC)cc2)nc2ccccc12,-2.37%
9,Cc1ccc(C)c(NC(CC(=O)c2ccccc2)C(=O)OCC(=O)c2cccs2)c1 (stereo unspecified),-3.12%
10,O=C(CCN1C(=O)[C@@H]2Cc3ccccc3CN2C1=O)NCCc1ccccc1,-9.37%
11,Cc1oc2cc([N+](=O)[O-])c(O)c([N+](=O)[O-])c2c1C(=O)c1ccc(Br)cc1,41.5% (active)
12,Cc1n[nH]c(C)c1S(=O)(=O)N1CCCC(C(=O)Nc2ccc(Br)cc2)C1 (stereo unspecified),-13.2%
13,CC12CCC(C(=O)N(c3cccc(Cl)c3)C1=O)C2(C)C (stereo unspecified),2.02%
14,COc1ccccc1C1C(C#N)=C(N)Oc2c1c(-c1ccccc1)nn2-c1ccccc1 (stereo unspecified),35.8% (active)
15,Cc1ccccc1Nc1c([N+](=O)[O-])ccc2nonc12,-1.72%
16,CCOC(=O)C1=C(c2ccc(OC)cc2)C(=O)c2ccccc2C1=O,83.5% (active)
17,COc1ccc(N2CCN(C(=O)COc3ccc4c(C)cc(=O)oc4c3)CC2)cc1,-4.41%
18,CSc1nnc(NC(=O)c2nc(S(=O)(=O)Cc3ccc(C)cc3)ncc2Cl)s1,82.8% (active)
19,O=C(CCl)Nc1cccc(CP(=O)(c2ccccc2)c2ccccc2)c1,35.8% (active)
20,Cc1cc(=O)n2nc(N3CCC(C(=O)Nc4c(F)c(F)c(F)c(F)c4F)CC3)sc2n1,0.056%
21,CCCCOC(=O)CNc1nnc(SCC(=O)OCC)[nH]c1=O,77.5% (active)
22,Cn1cnc2c1c(=O)n(Cc1ccccc1C#N)c(=O)n2C,-5.24%
23,CCOC(=O)C1=C(CC)OC(N)=C(C#N)C1c1ccc(F)cc1F (stereo unspecified),-3.52%
24,C#CCN1C(=O)C(O)(CC(=O)c2cc(OC)ccc2OC)c2ccccc21 (stereo unspecified),2.4%

row,Compound,inhibition
1,CC(CCn1cccn1)NC(=O)CCc1nnc(CCc2ccccc2)o1 (stereo unspecified),36.9% (active)
2,O=C(Nc1ccccc1)c1ccc(NC(=O)c2cccs2)cc1,-3.07%
3,O=C(O)c1cccc(S(=O)(=O)Nc2ccc(O)cc2Sc2nc3ccccc3s2)c1,-3.82%
4,O=C(Nc1ccc(F)cc1)C(=O)c1cn(CC(=O)N2CCOCC2)c2ccccc12,-4.57%
5,COc1ccc(C2NC(=S)NC3=C2CCc2ccccc23)cc1OC (stereo unspecified),45.9% (active)
6,COc1ccc(NC(=O)c2cc(-c3ccc(C)cc3)on2)cc1,-0.468%
7,COc1ccc(N2CCN(C(C)=C3C(=O)c4ccccc4C3=O)CC2)cc1,-1.11%
8,CC(C)Oc1ccc(CCC(=O)NNC(=S)NCc2ccccc2)cc1,0.193%
9,O=C1C=CC(=O)N1c1ccc(N2CCCCC2)cc1,3.11%
10,CCCn1nc(C(=O)NNC(=O)CSCC(=O)Nc2cc(C)on2)c2ccccc2c1=O,1.67%
11,O=c1[nH]n2c(-c3ccccc3)nc(O)c2c2ccccc12,-1.37%
12,COc1ccc(C(=O)NC2CC(C)(C)Cc3c2cnn3-c2ccccc2C)o1 (stereo unspecified),3.96%
13,Cc1ccc(F)cc1NC(=O)Cc1nn(C)c(=O)c2ccccc12,-33.8%
14,CC(=O)O[C@]1(C(C)=O)CC[C@H]2[C@@H]3C=C(C)C4=CC(=O)CC[C@]4(C)[C@H]3CC[C@@]21C,11%
15,Cc1nc(CNS(=O)(=O)c2cc([N+](=O)[O-])ccc2C)cs1,-3.48%
16,Cc1cccc(CS(=O)(=O)c2ncc(Cl)c(C(=O)Nc3ccc(F)cc3)n2)c1,31.6% (active)
17,COc1ccc(-c2csc(Nc3ccc(O)cc3)n2)cc1,33.3% (active)
18,Cc1cccc(C)c1NC(=S)N(Cc1cccnc1)Cc1ccccc1Cl,2.64%
19,Cc1nn(-c2ccccc2)c2c1C(c1ccc(F)cc1)C(C#N)=C(N)O2 (stereo unspecified),43.3% (active)
20,O=C(CN1C(=O)CC(c2ccccc2)=Nc2ccccc21)NC1CCCCC1,-1.07%
21,CCCNC(=O)CSc1nc(Cc2ccccc2)nc2ccccc12,15.4%
22,O=C(Nc1ccccc1-c1nnn(CC(=O)N2CCN(c3ccccc3)CC2)n1)c1cccs1,0.619%
23,Cc1ccc(-c2nc(SCC(=O)Nc3ccccc3OC(F)F)c3c(C)c(C(=O)O)sc3n2)cc1,2.99%
24,C=CCOc1c(Br)cc(/C=N\n2nnnc2N)cc1OC,1.44%

row,Compound,inhibition
1,O=C(CSC1=NCCS1)Nc1nc(-c2ccccc2)cs1,37.4% (active)
2,Cc1ccc([N+](=O)[O-])c(OCCCNCC(C)O)c1 (stereo unspecified),-0.0235%
3,COc1ccc(S(=O)(=O)/N=C2\C=C(NS(=O)(=O)c3ccccc3)C(=O)c3ccccc32)cc1,36.2% (active)
4,Cc1nnc(NC(=O)C(c2ccccc2)c2ccccc2)s1,1.12%
5,CC(CO)(CO)NC(=O)c1ccc(=O)[nH]n1,0.0563%
6,O=C(Nc1ccc(Cl)cc1)C1c2cccc[n+]2CC(=O)N1Cc1ccc2c(c1)OCO2 (stereo unspecified),36.5% (active)
7,CC(C)c1ccc(N(C(=O)c2ccco2)C(C(=O)NC2CCCC2)c2cccnc2)cc1 (stereo unspecified),2.58%
8,CC1=NN(c2cccc(Cl)c2)C(=O)C12CC(C)=C(C)CS2 (stereo unspecified),31.7% (active)
9,O=C(Oc1cccc(O)c1)C1CCCCC1,-20.9%
10,Cc1ccc(Nc2nc(CSc3nnc(-c4ccncc4)n3-c3ccccc3C)cs2)cc1,16.7%
11,CCOC(=O)CSc1nnc(CNC(=O)c2cccs2)n1-c1cc(OC)ccc1OC,-0.643%
12,N#Cc1ccc(C2N=C(c3ccccc3)NO2)cc1 (stereo unspecified),-0.394%
13,CCN(C(=O)CSc1nnnn1-c1ccccc1OC)C1CCS(=O)(=O)C1 (stereo unspecified),-4.51%
14,Cn1cc(CCC(=O)NC2CC2)c2ccccc21,-0.418%
15,O=C(c1ccc(Cl)cc1)c1cnc(Nc2ccccc2)s1,-1.16%
16,CN(C)c1ccc(/C=C2\NC(=S)N(Cc3ccccc3)C2=O)cc1,-1.92%
17,Cc1ccc(/C=C2\SC(=S)N(CCC(=O)Nc3ccc(O)cc3)C2=O)cc1,3.35%
18,O=C(CN1C(=O)C2C3C=CC(C3)C2C1=O)Nc1nc(-c2ccccn2)cs1 (stereo unspecified),-1.82%
19,CC(C)CC(=O)Nc1nnc(S(=O)(=O)N(C)c2ccc(Cl)cc2)s1,-1.1%
20,COc1ccc(C(=O)NNC(=S)NC(=O)c2ccccc2)cc1,7.5%
21,CSc1ccc(S(=O)(=O)NCC(=O)OCC(=O)NC2(C#N)CCCCC2)cc1[N+](=O)[O-],1.65%
22,CCOc1ccc(C2NC(=S)NC3=C2CCc2ccccc23)cc1 (stereo unspecified),15%
23,Oc1ccc(/C=N/NC2=NCCCCC2)c(O)c1,-9.19%
24,CN1c2ccc(C=O)c3c(C=O)ccc(c23)N(C)C1(C)C,63.9% (active)

row,Compound,inhibition
1,CC(=O)N(Cc1cc(=O)[nH]c2ccccc12)c1ccc(C)cc1C,2.74%
2,O=C(CCN1C(=O)[C@@H]2Cc3ccccc3CN2C1=O)NCc1ccccc1,-0.00645%
3,CCCCCCCCCCOC(=O)Cn1c(COc2ccc(C)cc2)[n+](C)c2ccccc21,51.7% (active)
4,Cc1ccc(CNC(=O)CCN2C(=O)[C@@H]3Cc4ccccc4CN3C2=O)cc1,58% (active)
5,CCc1cc(CNC(=O)CC2C(=O)NCCN2Cc2ccccc2C(F)(F)F)on1 (stereo unspecified),-0.415%
6,CCOC(=O)N1CCC(NC(=O)CCc2ccccc2)CC1,-0.782%
7,Cc1cc(C(=O)CCl)c(C)n1CC1COc2ccccc2O1 (stereo unspecified),40.6% (active)
8,COc1cccc(NC(=O)c2ccc3c(SCC(=O)O)c4c(nc3c2)CCCC4)c1,16.6%
9,O=C(CSc1nc(Nc2ccccc2)nc(N2CCOCC2)n1)Nc1cc(Cl)ccc1O,2.06%
10,COc1cc(C2C(C#N)=C(N)Oc3n[nH]c(-c4ccccn4)c32)cc(OC)c1OC (stereo unspecified),17.2%
11,Cc1ccc(-n2nc3c(=O)n(C(C)C(=O)NCc4ccc5c(c4)OCO5)nc(C)c3c2C)cc1 (stereo unspecified),3.2%
12,O=C(NCCCn1ccnc1)c1cc(Br)c(Br)s1,-6.96%
13,Cc1ccc(NC(=O)c2cnc(SCC(=O)NCC3CCCO3)n(C)c2=O)cc1 (stereo unspecified),35.1% (active)
14,CC(OC(=O)c1ccccc1OCc1ccc(Cl)cc1)C(N)=O (stereo unspecified),-4.29%
15,COC(=O)c1nc(NC(=O)c2ccc(C(C)(C)C)cc2)n[nH]1,32.8% (active)
16,O=C(C1CCN(Cc2ccc(Cl)cc2)CC1)N1CCN(Cc2ccc3c(c2)OCO3)CC1,-0.0543%
17,CCOC(=O)c1c(-c2ccc(C)cc2)csc1/N=C(\C)C1=C(O)c2ccccc2C1=O,-0.167%
18,C/C(N)=C(/C#N)C(=O)COC(=O)C1=NN(c2ccccc2)C(=O)CC1,-0.739%
19,Cc1cccc(OC(C)C(=O)N2CCc3ccccc3C2)c1 (stereo unspecified),0.662%
20,O=C(CN(C(=O)c1csnn1)c1cccc(Cl)c1)NC1CCCC1,-3.49%
21,CCOc1c(Br)cc(/C=C2\C(=O)N(CCC#N)N=C2C)cc1OC,89.5% (active)
22,O=C(CCNS(=O)(=O)c1cccs1)N1CCN(c2ccc(F)cc2)CC1,-0.494%
23,Cc1ccc(S(=O)(=O)N(Cc2cccc([N+](=O)[O-])c2)C(=O)N2CCN(C)CC2)cc1,1.46%
24,CCn1nnnc1SCC(=O)Nc1ccc(N(C)C)cc1,-2.84%
